The whole screen tested about 190,000 compounds, of which about 810 (0.43%) were called active. What follows is part of a selection rich in actives, with near analogues and random picks from the rest. A number with no mark means an inactive call. Rule as the data show it: active = inhibition above about 50%; inactive = the rest.
molecular target: Mannose-6-phosphate isomerase (Homo sapiens) (UniProt P34949); assay: MPI enzyme activity inhibition – biochemical, fluorescence intensity, coupled assay, primary screen (AID 1209); conditions: purified PMI enzyme, at 20 µM, hits give high values;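 also: plate controls were DMSO vehicle for no effect and wells lacking substrate for full effect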
Sequence (P34949 whole entry, looked up): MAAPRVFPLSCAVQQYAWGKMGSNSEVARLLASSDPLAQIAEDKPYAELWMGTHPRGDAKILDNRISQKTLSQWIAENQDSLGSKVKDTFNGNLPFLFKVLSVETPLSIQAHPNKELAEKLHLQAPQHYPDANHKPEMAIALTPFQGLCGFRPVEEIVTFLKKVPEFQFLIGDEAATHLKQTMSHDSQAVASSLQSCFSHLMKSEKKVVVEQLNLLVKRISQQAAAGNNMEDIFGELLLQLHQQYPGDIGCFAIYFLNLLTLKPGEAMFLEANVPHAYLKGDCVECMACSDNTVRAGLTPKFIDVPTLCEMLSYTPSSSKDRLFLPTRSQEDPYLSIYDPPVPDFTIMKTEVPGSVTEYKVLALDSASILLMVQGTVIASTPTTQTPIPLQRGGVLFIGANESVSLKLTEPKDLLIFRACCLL

Compound | inhibition
O=C(Nc1nc2ccccc2[nH]1)C1CCCC1 | 4.1%
O=C(COC(=O)/C=C/c1ccc([N+](=O)[O-])cc1)NC(c1ccccc1)c1ccccc1 | 13%
CCCn1c(CNS(=O)(=O)c2ccc(C)cc2)nc2ccccc21 | 83.3% (active)
COC(=O)C1=C(C)NC(C)=C([N+](=O)[O-])C1c1ccccc1C(F)(F)F (centres undefined) | -1.2%
Cc1sc(NC(=O)CSc2nnnn2C)c(C#N)c1C | 4.7%
C=CCn1c(NC(=O)c2ccco2)c(S(=O)(=O)c2ccccc2)c2nc3ccccc3nc21 | 7.1%
Cc1ccc2cc(N)ccc2n1 | 45.2%
CCN1/C(=C/c2cc[n+](C)cc2)C=Cc2cc(C)ccc21 | 46.3%
Clc1ccc(CN2CCN(/N=C/c3cccnc3)CC2)cc1 | 85.6% (active)
CCC(CC)=C(C#N)C(=O)NC1CCCCC1 | -12.5%
Cc1ccc(C(CC(=O)c2ccco2)SCCO)cc1 (centres undefined) | 88.3% (active)
COc1ccc(/C(O)=C2\C(=O)C(=O)N(CCN(C)C)C2c2cc(OC)c(OC)c(OC)c2)c(C)c1 (centres undefined) | -21.3%
CC(=O)Nc1nonc1NC(C)=O | 5.4%
CCCCN1C(=O)Cc2c1nc(N)c1c(N)nc(N(CCC)CCC)c(C#N)c21 | 21.8%
O=C(CCc1ccc(Oc2cc([N+](=O)[O-])cc([N+](=O)[O-])c2)cc1)N1CCCCCC1 | 5.7%
CCOC(=O)c1c(N)sc(C(=O)N(C)C)c1C | -5%
COc1ccc(C(=O)OCC[N+]2(C)CCCCC2)cc1 | 4.5%
COc1ccc(N2CCC(CNC(=O)Nc3ccccc3)C2)cc1 (centres undefined) | 74.5% (active)
CCOC(=O)C1(C)C=C(Nc2ccc(OCC)cc2)C(=O)N1c1ccccc1 (centres undefined) | 11.1%
Oc1ccc(/C=N/Nc2ccc(C(F)(F)F)cn2)cc1O | 61.6% (active)
Oc1c(Br)cc(Br)cc1C=NCc1ccc(F)cc1 | -4.2%
COC(=O)c1ccccc1NC(=O)c1ccc(-c2ccccc2F)o1 | -1.4%
Nc1cc2nc[nH]c2cc1N | 68.3% (active)

Compound | inhibition
COc1ccc(-c2csc(Nc3ccc(C)cn3)n2)cc1OC | 7.7%
Cc1c(Cl)cccc1NC(=S)NN | 5.2%
C/C(CC(=O)N1CCN(C=O)CC1)=N\NC(=O)c1ccc(Cl)cc1 | -0.6%
O=C(O)c1cccnc1SC1CC(=O)N(CCc2ccccc2)C1=O (centres undefined) | 3.4%
O=c1c2ccccc2sn1-c1nccs1 | 107% (active)
Clc1nssc1=Nc1ccccc1 | 57% (active)
CCNC(=O)NC(=O)C(C)SCc1ccccc1C (centres undefined) | -8.4%
C=CCNc1nc(N2CCOCC2)c(C#N)c2c1CN(C)CC2 | 9.5%
CCN1C(=O)S/C(=C/c2ccc(Sc3nc4ccccc4[nH]3)o2)C1=O | 56.4% (active)
CCN(CC)c1ccc(NC(=O)c2ccc(=O)[nH]c2)cc1S(=O)(=O)Nc1ccccc1OC | 61.7% (active)
CC(C)NC(=S)Nc1cccc2cnccc12 | -4.7%
CCC1Oc2ccc(C)cc2N(CC(=O)NCc2ccco2)C1=O (centres undefined) | 6.6%
COc1cc2c(C#N)c(N3CCN(C)CC3)nc(N)c2c(N)n1 | 42.5%
Nc1ccc2nn(-c3ccccc3)nc2c1 | 35.7%
Cc1ccc(C)c(C(=O)COC(=O)c2cc(Cl)nc3ccccc23)c1 | 12.6%
COc1cccc(CNC(=O)CCC2CCCN(C3CCOCC3)C2)c1 (centres undefined) | 5.9%
CN=c1scc(-c2ccccc2F)n1/N=C/c1ccc(O)c(O)c1O | 70.6% (active)
N#Cc1cccc(N=Cc2c(O)ccc3ccccc23)c1 | 39.3%
Cc1ccc(C(=O)CSc2n[nH]c(C)n2)cc1 | 48.5%
CC(C)NC(=O)COc1nncc2ccccc12 | 15.9%
COc1ccc(/C=C(\CC(=O)O)c2nc3ccccc3o2)cc1 | -27.3%
Cc1ccc(NC2=CC(=O)CC(c3ccccc3)C2)cc1 (centres undefined) | 7.6%
COC(=O)c1ccc(C(=O)OC)c(NC(=O)COC(=O)c2ccc(OC)c(OC)c2OC)c1 | 7.2%

Compound | inhibition
S=C(NCCN1CCOCC1)N/N=C/c1ccccc1 | 2%
CCOC(=O)C1CCN(Cc2ccc(O)c3ncccc23)CC1 | 67% (active)
O=C(Nn1cnc2ccccc2c1=O)c1cccc(Cl)c1 | 3%
CCOc1ccccc1N1C(=O)CC(Sc2n[nH]c(-c3ccccc3)n2)C1=O (centres undefined) | 36%
COc1ccccc1N1CSC2=C(C#N)C(c3ccc(SC)cc3)CC(=O)N2C1 (centres undefined) | -29.2%
COc1cc(OC)c(C2CC(=O)N3CN(c4ccccc4)CSC3=C2C#N)cc1OC (centres undefined) | 41.2%
O=[N+]([O-])c1ccc2c(c1Nc1ccccc1)=NC1(CCCCC1)N=2 | 46.2%
CS(=O)(=O)N1N=C(c2ccc(Br)cc2)CC1c1cccs1 (centres undefined) | 12.1%
NNC(=O)COc1ccc(F)cc1 | 15.9%
CCOC(=O)c1cc(C(C)=O)c(=O)[nH]c1C | 2.7%
Cc1ccc(-c2nnc3sc(C4COc5ccccc5O4)nn23)cc1 (centres undefined) | 3.9%
O=c1c(O[C@@H]2O[C@H](CO)[C@@H](O)[C@H](O)[C@H]2O)c(-c2ccc(O)c(O)c2)oc2cc(O)cc(O)c12 | 62.8% (active)
C=CCn1c(C)cc(C(=O)Cn2nc(C(=O)O)c3ccccc3c2=O)c1C | 0.5%
COc1ccc(C2CC(=O)N3CN(Cc4ccco4)CSC3=C2C#N)cc1 (centres undefined) | 59.1% (active)
CC(=O)Nc1cccc(Oc2ncnc3scc(-c4ccc(C(C)C)cc4)c23)c1 | 12.9%
Cc1ccc(NCc2ccccc2O)cc1 | 13.8%
Nc1c(NC2CCCCC2)c2ccccc2oc1=O | 9.2%
O=C(NC1CCCC1)c1sc(=S)n2c1[nH]c(=O)c1ccccc12 | -4.7%
O=C(CSc1ccc2ccccc2c1)NCCc1ccc(O)c(O)c1 | 52.6% (active)
CC1CCCN(C(=S)SCC(=O)c2cc(Br)cc(Br)c2O)C1 (centres undefined) | 66.4% (active)
CCOC(=O)c1ccc(-n2c(N)c(C(=O)NCC3CCCO3)sc2=S)cc1 (centres undefined) | 31.5%
CCOC(=O)c1cnc2ccc(C)cc2c1NCCO | -0.9%
COc1ccc(/C=N/NC(=O)CCN2CCN(c3ccccc3)CC2)c(OC)c1OC | -3.2%

Compound | inhibition
Cc1ccc(S(=O)(=O)N2CCCCC2)cc1NC(=O)Nc1ccc(Cl)cc1Cl | 13.8%
FC(F)(F)c1cnc(/C=C/Nc2ccccc2Cl)c(Cl)c1 | 12.3%
O=c1cc(-c2ccccc2)c2ccccc2[nH]1 | 9.9%
CCOc1ccc(CNc2ccc(CNc3ncn[nH]3)cc2)cc1 | 9.7%
Cc1ccc(/C=C/C(=O)CCC(=O)O)cc1 | -0.7%
CCCN1C2CCCC1CC(NC(=S)Nc1cc(C)cc(C)c1)C2 (centres undefined) | 7.1%
COc1ccc(NC(=O)CCCn2c(=O)c3sccc3n(Cc3ccccc3C)c2=O)cc1 | 6.6%
Oc1ccc(/C=N/NC(=S)Nc2cccnc2)c(O)c1 | -1.2%
O=C(O)c1ccc(NC2=C/C(=N/S(=O)(=O)c3ccccc3)c3ccccc3C2=O)cc1 | -68.7%
Cc1cc2nn(-c3cccc4ccccc34)nc2cc1NC(=O)c1cccs1 | 12.3%
CCN(C(=S)NCc1ccccc1)c1cccc2ccccc12 | 6.3%
CCOC(=O)C1CC(c2ccccc2)=NNC1=O (centres undefined) | -6.5%
COc1cccc(C2CC(=O)N3CN(c4ccccc4F)CSC3=C2C#N)c1 (centres undefined) | 16%
CN1CCc2nc(SCC(=O)Nc3ccc(OC(F)(F)F)cc3)c(C#N)c(-c3cccs3)c2C1 | 15.7%
Cc1cc(C)n(-c2ccc(C(=O)Nc3cccc(S(=O)(=O)N(C)C)c3)cc2)n1 | 5.5%
Cc1cccc(C)c1OCc1nnc(NC(=O)CSc2ccc(Cl)cc2)s1 | 9.2%
COc1ccc2c(c1O)-c1ccccc1CCN(C)C2 | -0.5%
Cc1cc(NC(=O)c2cc(-c3ccccc3)on2)n(-c2ccccc2)n1 | 0.3%
C/C(=C\C(=O)O)C(=O)Nc1nccs1 | -3.3%
Cc1cc(C(=O)c2cnc(/N=C/N(C)C)s2)c(F)cc1Cl | 93.5% (active)

— PubChem BioAssay AID1209 (Sanford-Burnham Center for Chemical Genomics, 2008)
